Compound activity as filed in PubChem BioAssay.
A selection: hits, their analogues and other compounds. The true share with any hit is near 3.2%.
A549 tox: A549 cytotoxicity, counter-screen for Nrf2 inhibitors | A549 ARE-Fluc cells, CellTiter-Fluor viability, 18-24 h | Potency, µM (highest dose often 46 µM), inactives show at the highest dose activity change, negative = cytotoxicity, usual class: inhibitors | 390,000 compounds, 0.16% hits | AID 504648; also: potency is read from the fitted curve at half-maximal effect; % is scaled to controls: 0 for no effect and ±100 for the full control effect
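A549 ARE-Fluc cells in 5% FBS OPTI-MEM, 5000 cells/well, rested 2 h then exposed to compounds in concentration-response for 18-24 h at 37 °C. Viability by CellTiter-Fluor fluorescence (Ex 405/Em 525) after 30 min; luciferase luminescence (BugLite, 15 min, RT) read afterwards.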
IL-2 act: IL-2 activation | IL-2 activation reporter assay, cell-based qHTS; stimulated with anti-CD3/CD4/CD28 beads; in transgenic mouse T cells | activation, % (series mostly up to about 46 µM) | 360,000 compounds, 0.065% hits | AID 652025; in the data active = activation above about 50%; inconclusive = mostly about 30% to 49%; also: 0% is about no effect
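Screening format: compound pinned onto unstimulated transgenic mouse T cells, 60 min incubation, then anti-CD3/anti-CD4/anti-CD28 bead stimulation for 18 hours at 37 degrees C, followed by EGFP and DsRed detection.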
BRCA1 expr act: activators of BRCA1 expression. 380,000 compounds, 1.1% hits. MCF7-BRCA1-FFLuc reporter, luminescence, 48 h; response scale: scaled: vehicle 0%, 10 µM genistein 100%. Potency, µM (doses to about 46.1 µM), inactives show at the highest dose activation, usual class: activators; also: potency is read from the fitted curve at half-maximal effect; nearly all actives have a fitted effect of over 80% in size
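First, MCF7-BRCA1-FFLuc cells (2000/well) attach for 2 h; next, compounds are pin-added and incubated 48 h at 37 °C; finally, luciferase reagent is added and luminescence read after 15 min.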
p53 reactivator: re-activators of mutant p53; H1299 p53-A138V BP100-luciferase reporter, luminescence, 24 h; Potency, µM (top dose mostly 92.2 µM), without a hit: at the highest dose activity change, positive = activation, most hits filed as activators; 320,000 compounds, 0.063% hits; also: potency is read from the fitted curve at half-maximal effect; % of control where 0% means no effect; nearly all actives have a fitted effect of over 45% in size
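H1299 (p53-null), stable ts p53-A138V + BP100-Luc; 1000 cells/well, Opti-MEM/10% FBS; cpd 4 pt, 1:5; 24 h, 37 deg C, 5% CO2; detection reagent 10 min RT; luminescence.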
Nrf2 inh: blocks Nrf2 signaling; A549 ARE-Fluc reporter, luciferase luminescence, 18-24 h; Potency, µM (series often up to 46 µM), without a hit: at the top dose activity change, negative = inhibition, usual class: inhibitors; 360,000 compounds, 2.1% hits; AID 504444; also: potency is read from the fitted curve at half-maximal effect; % is scaled to controls: 0 for no effect and ±100 for the full control effect; nearly all actives have a fitted effect of over 60% in size
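Reporter: ARE-Fluc in A549. Exposure: 18-24 h, 37 °C, 5% CO2, 5% FBS OPTI-MEM. Readouts: fluorescent cytotoxicity (CellTiter-Fluor), then luminescent Nrf2 signal after BugLite.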
Nrf2 ARE act: activators of Nrf2 (ARE) signaling | Potency, µM (titrated, usually from 46.1 µM), for inactives: at the top dose activation, most hits filed as activators | AREc32 ARE-luciferase reporter (MCF7-derived line), luminescence, 24 h | 410,000 compounds, 0.31% hits; also: potency is read from the fitted curve at half-maximal effect; % of control where 0% means no effect; nearly all actives have a fitted effect of over 65% in size
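ARE activation measured as luciferase luminescence (Steady-Glo, 30 min RT) in AREc32_Fluc cells after 24 hr compound exposure at 37 deg C, 5% CO2; cells seeded overnight at 1000/well in OPTI-MEM, 5% FBS.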
Starred values were filed as active, the others as inactive; u = inconclusive; x = no result shown; [ ] = remark or other dose. Unless noted, calls follow the shape of the dose curve; as a rule, active = well fitted curve in the direction sought with a large enough effect; inconclusive = small, poorly fitted or top-dose-only effect, or another doubt; inactive = no such curve, though single readings can be large; an effect the other way counts as inactive or inconclusive.

SMILES	A549 tox	IL-2 act	BRCA1 expr act	p53 reactivator	Nrf2 inh	Nrf2 ARE act
CCN(CC)c1ccc(NC(=O)Cn2cc3c(n2)CCC(C)C3)c(C)c1 (stereo unspecified)	-19%	-1	-23%	-3%	13µM*	1%
CCS(=O)(=O)Nc1ccc(-c2cn3ccsc3n2)cc1	2%	x	x	x	x	10%
CC(=NO)c1ccc2c(c1)Cc1cc([N+](=O)[O-])ccc1-2	-15%	-5	5.6µM*	x	36%	19%
NNc1ccc2c(C(F)(F)F)cc(C(F)(F)F)nc2n1	-10%	0	-25%	0%	u	0%
CCCc1nn2c(=O)cc(COC(=O)CNC(=O)COc3ccc(C)cc3)nc2s1	4%	x	10%	x	u	0%
CCc1nnc(SCc2nc(-c3ccc(OC)c(OC)c3)oc2C)c2cc3sc(C)cc3n12	2%	x	x	x	1%	3%
CCOCCCNC(=O)/C(C#N)=C/c1ccc(-c2ccc(S(=O)(=O)N3CCOCC3)cc2)o1	-3%	11	-67%	-7%	0%	0%
O=C(C[n+]1cccc2cc(Cl)ccc21)c1cccc([N+](=O)[O-])c1	x	x	5%	x	x	x
CCc1cc(C(=O)NNC(=S)Nc2ccccc2C)cs1	0%	-1	10µM*	u	u	3%
CSc1ccc(Cl)c(C(=O)NCCOc2ccccc2)c1	18%	0	83%	4%	u	3%
Cc1onc(-c2ccccc2)c1C(=O)OCC(=O)Nc1ccc(Cl)cc1	u	0	-30%	9%	23µM*	0%
CCCCCCC1CCC(C(=O)NC(C(=O)O)C(C)C)CC1 (stereo unspecified)	0%	x	x	x	-20%[9.27 µM]	3%
COc1ccc(C2Nc3ccccc3C(=O)N2Cc2ccccc2)cc1COc1ccc(NC(=O)c2ccccc2)cc1 (stereo unspecified)	-2%	x	x	x	-9%	x
CN(c1ccc(OCC(=O)OCC(=O)Nc2ccc(F)cc2)cc1)S(=O)(=O)c1ccc(Cl)cc1	2%	-2	-5%	12%	3%	-1%
O=C(NCCc1ccc(Cl)cc1)c1c2c(nc3ccccc13)C(=O)N(C1CCCCC1)C2	u	x	x	x	u	0%
COc1ccc(-c2cn(CCC(=O)O)c(-c3ccncc3)n2)cc1	9%	0	2%	-3%	u	-1%
Cc1ccc(NC(=O)CSc2nnc(CCCCCNC(=O)OC(C)(C)C)o2)c(C)c1	-14%	5	8%	-5%	16µM*	-1%
O=C(CN1C(=O)CCSc2ccccc21)Nc1ccccc1F	-5%	x	4%	x	7%	-1%
COc1cccc(C2c3c(ncn(-c4ccccc4SC)c3=N)Oc3ccc4ccccc4c32)c1 (stereo unspecified)	-5%	x	x	x	4%	x
COC(=O)CN1C(=O)S/C(=C/c2ccc(N3CCCCC3)o2)C1=O	x	26	10µM*	-9%	-8%	6%
OC(COc1ccc(OCC(O)CN2CCCCCC2)cc1)CN1CCCCCC1 (stereo unspecified)	2.6µM*	0	-46%	-1%	x	-1%
CCOc1ccc(NC(=O)CNC(=O)c2nn(-c3ccc(OC)c(OC)c3)c(=O)c3ccccc23)cc1	-6%	0	0%	-4%	-10%	0%
O=C(OCc1c(-c2ccccc2)ncc2ccccc12)c1cccs1	u	0	1%	-1%	16µM*	u
O=C1C(=Cc2cccc(Cl)c2)CCc2ccccc21	x	0	-10%	x	x	u
COc1cccc(NC(=O)/C=C/c2ccccc2[N+](=O)[O-])c1	-5%	3	3.2µM*	u	u	u
SMILES	A549 tox	IL-2 act	BRCA1 expr act	p53 reactivator	Nrf2 inh	Nrf2 ARE act
Cc1ccc(NC(=S)c2ccccc2)cc1	1%	2	1.3µM*	u	u	8%
COc1ccc(S(=O)(=O)N2CCOCC2)cc1NC(=O)CN(C)Cc1c(F)cccc1Cl	-8%	-6	-56%	-5%	21µM*	1%
COc1ccc(C2Nc3ccccc3C(=O)N2Cc2ccc(-c3ccccc3)cc2)cc1COc1ccc(NC(C)=O)cc1 (stereo unspecified)	12%	x	x	x	2%	x
N#Cc1ccccc1NC(=O)C(=O)NCC(c1cccnc1)N1CCN(c2ccccc2)CC1 (stereo unspecified)	-23%	x	x	x	-10%	0%
O=C(N/N=C/c1cccc(O)c1)c1ccc2c(c1)OCCO2	1%	-1	-5%	u	0.41µM*	0%
O=C(c1cccs1)N1CCN(c2nc3ccccc3s2)CC1	1%	0	34%	8%	u	0%
O=C(CSCc1cccc(CSCC(=O)Nc2ccc3ccccc3c2)n1)Nc1ccc2ccccc2c1	-22%	-1	29%	-1%	13µM*	1%
CC1CCN(c2ccc(C(=O)Nc3ccc4c(c3)OCO4)cc2[N+](=O)[O-])CC1	-8%	-3	-29%	4%	9.2µM*	2%
CCOC(=O)c1sc(=NC(=O)CCSc2ccccc2)n(C)c1C	-1%	-1	10µM*	18%	u	3%
Cc1ccc(CNC(=O)CN2C(=O)C3(SCC(=O)N3c3ccc(F)c(F)c3)c3ccccc32)cc1 (stereo unspecified)	-3%	x	-10%	x	-7%	1%
COCCNC(=O)Cn1c(=O)n(-c2ccc(C)c(C)c2)c(=O)c2c3c(sc21)CCCCC3	-1%	x	0%	x	4%	-1%
O=C(Nc1ccc2c(c1)OCCO2)c1cccc(S(=O)(=O)N2CCOCC2)c1	-2%	-1	10µM*	15%	u	1%
CC1CCc2nn(CC(=O)Nc3ccccc3Cl)cc2C1 (stereo unspecified)	8%	x	x	x	u	1%
CC1(C)CCc2cc(-c3ccn(S(=O)(=O)c4ccccc4Cl)n3)ccc2O1	11%	-3	7%	5%	-12%	0%
Cc1c(Cl)cccc1NC(=O)CCC(=O)N/N=C/c1ccc[nH]1	u	-2	-43%	-4%	18µM*	0%
CCN(C(=O)C(=O)c1c(C)[nH]c2ccccc12)c1ccccc1	x	x	3%	x	x	x
